Data published in PubChem BioAssay (NCI).
This is part of a sample that, as a whole, favours compounds with a hit. Of some 83,000 tested, about 20% had one in any assay.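 Method: cells in 96-well plates; compound added at one concentration; 48 h incubation; percent growth measured; values under 10 scored active.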 Calls of active or inactive are those of the source.

Experiments:
Test in all cases: NCI-60 one-dose screen, 48 h (100 = growth as untreated, 0 = no growth, -100 = all killed)
Details in all cases: 10 µM unless noted
DU-145 prostate = test system: DU-145 prostate
K-562 leukemia = test system: K-562 leukemia
MALME-3M melanoma = test system: MALME-3M melanoma
MDA-MB-231 breast = test system: MDA-MB-231 breast
RXF 393 renal = test system: RXF 393 renal
SF-268 CNS = test system: SF-268 CNS
SF-295 CNS = test system: SF-295 CNS
SF-539 CNS = test system: SF-539 CNS
UACC-257 melanoma = test system: UACC-257 melanoma
M14 melanoma = test system: M14 melanoma
HCT-15 colon = test system: HCT-15 colon
HT29 colon = test system: HT29 colon
SNB-75 CNS = test system: SNB-75 CNS
SNB-19 CNS = test system: SNB-19 CNS
U251 CNS = test system: U251 CNS
PC-3 prostate = test system: PC-3 prostate
SK-MEL-5 melanoma = test system: SK-MEL-5 melanoma
UACC-62 melanoma = test system: UACC-62 melanoma
LOX IMVI melanoma = test system: LOX IMVI melanoma
SK-MEL-28 melanoma = test system: SK-MEL-28 melanoma

Measured: growth

CCCCOC(=O)c1cccc([N+](=O)[O-])c1
inactive: DU-145 prostate 117% | K-562 leukemia 144% | MALME-3M melanoma 117% | MDA-MB-231 breast 121% | RXF 393 renal 111% | SF-268 CNS 110% | SF-295 CNS 101% | SF-539 CNS 105% | UACC-257 melanoma 93.6% | M14 melanoma 105% | HCT-15 colon 118% | HT29 colon 107% | SNB-75 CNS 94.9% | SNB-19 CNS 113% | U251 CNS 97.4% | PC-3 prostate 95% | SK-MEL-5 melanoma 110% | UACC-62 melanoma 108% | LOX IMVI melanoma 108% | SK-MEL-28 melanoma 119%

CCN(CC)CCCOc1ccc2c(c1)O/C(=C\c1cccc(OC)c1)C2=O
inactive: DU-145 prostate 86.8% | K-562 leukemia 21.5% | MALME-3M melanoma 90.5% | MDA-MB-231 breast 87.1% | RXF 393 renal 85.6% | SF-268 CNS 86.1% | SF-295 CNS 93.4% | SF-539 CNS 86.7% | UACC-257 melanoma 100% | M14 melanoma 92.6% | HCT-15 colon 53.5% | HT29 colon 50.2% | SNB-75 CNS 71.8% | SNB-19 CNS 92.6% | U251 CNS 76.7% | PC-3 prostate 94.6% | SK-MEL-5 melanoma 91.2% | UACC-62 melanoma 95.6% | LOX IMVI melanoma 70.7% | SK-MEL-28 melanoma 101%

O=c1cc(-c2ccccc2)oc2c(O)c(O)ccc12
inactive: DU-145 prostate 68.4% | K-562 leukemia 63.9% | MALME-3M melanoma 87.2% | MDA-MB-231 breast 71% | RXF 393 renal 72.9% | SF-268 CNS 67.6% | SF-295 CNS 64.5% | SF-539 CNS 53.1% | UACC-257 melanoma 85.3% | M14 melanoma 58.8% | HCT-15 colon 38% | HT29 colon 77.4% | SNB-75 CNS 73.7% | SNB-19 CNS 58% | U251 CNS 43.1% | PC-3 prostate 67.4% | SK-MEL-5 melanoma 53.6% | UACC-62 melanoma 72.7% | LOX IMVI melanoma 53.9% | SK-MEL-28 melanoma 81%

C1=C[C@H]2O[C@@H]1c1ccc3[nH]ccc3c12
inactive: DU-145 prostate 116% | K-562 leukemia 53.3% | MALME-3M melanoma 102% | MDA-MB-231 breast 93.4% | RXF 393 renal 92.5% | SF-268 CNS 104% | SF-295 CNS 103% | SF-539 CNS 107% | UACC-257 melanoma 91.6% | M14 melanoma 86.3% | HCT-15 colon 78.8% | HT29 colon 87.7% | SNB-75 CNS 83.4% | SNB-19 CNS 96.8% | U251 CNS 103% | PC-3 prostate 98% | SK-MEL-5 melanoma 90.4% | UACC-62 melanoma 78.8% | LOX IMVI melanoma 100% | SK-MEL-28 melanoma 94%

C=C(C)[C@@H]1CC[C@]2(COCCC#N)CC[C@]3(C)[C@H](CC[C@@H]4[C@@](C)(CCCNCCC#N)[C@H](C(=C)C)CC[C@]43C)[C@@H]12
inactive: DU-145 prostate 46.4% [100 µM] | MDA-MB-231 breast 13.9% [100 µM] | SF-268 CNS 53% [100 µM] | SF-295 CNS 65.2% [100 µM] | UACC-257 melanoma 27.6% [100 µM] | M14 melanoma 32.4% [100 µM] | HCT-15 colon 35.7% [100 µM] | SNB-75 CNS 40.8% [100 µM] | SNB-19 CNS 59% [100 µM] | PC-3 prostate 20.1% [100 µM] | UACC-62 melanoma 29.8% [100 µM]
active: K-562 leukemia 7.57% [100 µM] | MALME-3M melanoma -47.8% [100 µM] | RXF 393 renal -11.8% [100 µM] | SF-539 CNS -20% [100 µM] | HT29 colon 2.94% [100 µM] | U251 CNS 5.95% [100 µM] | SK-MEL-5 melanoma 2.58% [100 µM] | LOX IMVI melanoma -74.4% [100 µM] | SK-MEL-28 melanoma -37.3% [100 µM]

Cc1ccc(-n2nc3n(/c2=N\C(=O)NS(=O)(=O)c2ccc(C)cc2)CCN3C2=NCCN2)cc1
inactive: DU-145 prostate 108% | K-562 leukemia 109% | MALME-3M melanoma 106% | MDA-MB-231 breast 99.7% | RXF 393 renal 123% | SF-268 CNS 103% | SF-295 CNS 102% | SF-539 CNS 95.1% | UACC-257 melanoma 98.1% | M14 melanoma 101% | HCT-15 colon 105% | HT29 colon 107% | SNB-75 CNS 85.6% | SNB-19 CNS 99.2% | U251 CNS 105% | PC-3 prostate 96.4% | SK-MEL-5 melanoma 105% | UACC-62 melanoma 95.9% | LOX IMVI melanoma 113% | SK-MEL-28 melanoma 101%

CC1Cc2c(Cl)ncnc2N(C)c2ccc(Cl)cc21 (stereo not given)
active: MDA-MB-231 breast -39.8% | RXF 393 renal 0.883% | UACC-257 melanoma 4.86% | HCT-15 colon 6.68% | HT29 colon -0.897% | SK-MEL-5 melanoma -86.9% | LOX IMVI melanoma -69.3%
inactive: DU-145 prostate 40.9% | K-562 leukemia 14.7% | MALME-3M melanoma 22.6% | SF-268 CNS 18.8% | SF-295 CNS 20.2% | SF-539 CNS 28.1% | M14 melanoma 11.1% | SNB-75 CNS 50.1% | SNB-19 CNS 25.2% | U251 CNS 18.8% | PC-3 prostate 13.9% | UACC-62 melanoma 11.8% | SK-MEL-28 melanoma 20.6%

Cc1cc(C)c(S(=O)(=O)/N=c2/n(-c3ccccc3)nc3n2CCN3C2=NCCN2)c(C)c1
inactive: DU-145 prostate 98% | K-562 leukemia 38.9% | MALME-3M melanoma 50.7% | MDA-MB-231 breast 67.7% | RXF 393 renal 54.9% | SF-268 CNS 81.4% | SF-295 CNS 95.8% | SF-539 CNS 88.8% | UACC-257 melanoma 92% | M14 melanoma 98.9% | HCT-15 colon 90.1% | HT29 colon 58% | SNB-75 CNS 74.3% | SNB-19 CNS 91.5% | U251 CNS 76.4% | PC-3 prostate 69.5% | SK-MEL-5 melanoma 60.4% | UACC-62 melanoma 88.8% | LOX IMVI melanoma 73.3% | SK-MEL-28 melanoma 82.3%
